# Results: PubChem BioAssay
# The source made the active and inactive calls.
# What was measured:
# [1] = small molecules captured by biotinylated probe aFSTL3 – biochemical, small-molecule microarray, fluorescence 635/667, stem cell growth factor project, primary screen (AID 1064); conditions: higher = more signal;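 further: measures binding of the biotinylated anti-FSTL3 antibody to printed compounds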
# [2] = binders from COS7 lysate, DM2A8 probe, primary screen, torsin A project, cell lysate, small-molecule microarray, fluorescence 635/667 (AID 1065); conditions: higher = more signal, COS7 lysate expressing mutant human TOR1A
# [3] = small molecules captured by biotinylated probe aFGF2 – biochemical, small-molecule microarray, fluorescence 635/667, stem cell growth factor project, primary screen (AID 1067); conditions: higher = more signal;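 further: measures binding of biotinylated aFGF2 protein to printed compounds on slides; z-score merges feature fluorescence and signal-to-noise across triplicate slides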
# [4] = small molecules captured by biotinylated probe aFGF10 – biochemical, small-molecule microarray, fluorescence 635/667, stem cell growth factor project, primary screen (AID 1071); conditions: higher = more signal;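 further: score merges 667 nm spot intensity and signal to noise from triplicate slides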
# [5] = target: Neurogenic locus notch homolog protein 2 (Homo sapiens) (UniProt Q04721); assay: small molecules binding Notch2 protein – biochemical, small-molecule microarray, 635 nm fluorescence, stem cell growth factors, primary screen (AID 1073); conditions: higher = more signal
# [6] = target: Pro-neuregulin-1, membrane-bound isoform (Homo sapiens) (UniProt Q02297); assay: small molecules binding neuregulin-1 protein – biochemical, small-molecule microarray, fluorescence 635/667, psychiatric disease protein project, primary screen (AID 1075); conditions: NRG1 binding, 635 nm fluorescence, higher = more signal;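 further: score combines 667 nm spot fluorescence with signal to noise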
# [7] = tested on: Neuregulin-1 EGF-like domain; assay: small molecules binding NRG1 EGF domain – biochemical, small-molecule microarray, 635 nm fluorescence, primary screen (AID 1081); conditions: higher = more signal;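 further: binding of the protein to compounds printed on small-molecule microarray slides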
# [8] = FRG1 expression reporter modulators in myotubes – cell-based, C2C12 myotubes, firefly/Renilla luciferase, luminescence, FRG1 inhibition for FSHD, primary screen (AID 1084); conditions: FRG1 promoter luciferase, higher = more signal, called active from +8 up or from −8 down
# [9] = small molecules captured by biotinylated probe aFST – biochemical, small-molecule microarray, fluorescence 635/667, stem cell growth factor project, primary screen (AID 1086); conditions: higher = more signal;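 further: score merges 667 nm fluorescence with signal-to-noise of each printed compound spot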
# [10] = binders of probe aHhip on microarray, primary screen, stem cell growth factor project, biochemical, small-molecule microarray, fluorescence 635/667 (AID 1087); conditions: higher = more signal;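 further: score merges spot fluorescence at 667nm with spot signal to noise ratio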
# Neurogenic locus notch homolog protein 2 (Homo sapiens), sequence (Q04721 whole entry, looked up, canonical isoform): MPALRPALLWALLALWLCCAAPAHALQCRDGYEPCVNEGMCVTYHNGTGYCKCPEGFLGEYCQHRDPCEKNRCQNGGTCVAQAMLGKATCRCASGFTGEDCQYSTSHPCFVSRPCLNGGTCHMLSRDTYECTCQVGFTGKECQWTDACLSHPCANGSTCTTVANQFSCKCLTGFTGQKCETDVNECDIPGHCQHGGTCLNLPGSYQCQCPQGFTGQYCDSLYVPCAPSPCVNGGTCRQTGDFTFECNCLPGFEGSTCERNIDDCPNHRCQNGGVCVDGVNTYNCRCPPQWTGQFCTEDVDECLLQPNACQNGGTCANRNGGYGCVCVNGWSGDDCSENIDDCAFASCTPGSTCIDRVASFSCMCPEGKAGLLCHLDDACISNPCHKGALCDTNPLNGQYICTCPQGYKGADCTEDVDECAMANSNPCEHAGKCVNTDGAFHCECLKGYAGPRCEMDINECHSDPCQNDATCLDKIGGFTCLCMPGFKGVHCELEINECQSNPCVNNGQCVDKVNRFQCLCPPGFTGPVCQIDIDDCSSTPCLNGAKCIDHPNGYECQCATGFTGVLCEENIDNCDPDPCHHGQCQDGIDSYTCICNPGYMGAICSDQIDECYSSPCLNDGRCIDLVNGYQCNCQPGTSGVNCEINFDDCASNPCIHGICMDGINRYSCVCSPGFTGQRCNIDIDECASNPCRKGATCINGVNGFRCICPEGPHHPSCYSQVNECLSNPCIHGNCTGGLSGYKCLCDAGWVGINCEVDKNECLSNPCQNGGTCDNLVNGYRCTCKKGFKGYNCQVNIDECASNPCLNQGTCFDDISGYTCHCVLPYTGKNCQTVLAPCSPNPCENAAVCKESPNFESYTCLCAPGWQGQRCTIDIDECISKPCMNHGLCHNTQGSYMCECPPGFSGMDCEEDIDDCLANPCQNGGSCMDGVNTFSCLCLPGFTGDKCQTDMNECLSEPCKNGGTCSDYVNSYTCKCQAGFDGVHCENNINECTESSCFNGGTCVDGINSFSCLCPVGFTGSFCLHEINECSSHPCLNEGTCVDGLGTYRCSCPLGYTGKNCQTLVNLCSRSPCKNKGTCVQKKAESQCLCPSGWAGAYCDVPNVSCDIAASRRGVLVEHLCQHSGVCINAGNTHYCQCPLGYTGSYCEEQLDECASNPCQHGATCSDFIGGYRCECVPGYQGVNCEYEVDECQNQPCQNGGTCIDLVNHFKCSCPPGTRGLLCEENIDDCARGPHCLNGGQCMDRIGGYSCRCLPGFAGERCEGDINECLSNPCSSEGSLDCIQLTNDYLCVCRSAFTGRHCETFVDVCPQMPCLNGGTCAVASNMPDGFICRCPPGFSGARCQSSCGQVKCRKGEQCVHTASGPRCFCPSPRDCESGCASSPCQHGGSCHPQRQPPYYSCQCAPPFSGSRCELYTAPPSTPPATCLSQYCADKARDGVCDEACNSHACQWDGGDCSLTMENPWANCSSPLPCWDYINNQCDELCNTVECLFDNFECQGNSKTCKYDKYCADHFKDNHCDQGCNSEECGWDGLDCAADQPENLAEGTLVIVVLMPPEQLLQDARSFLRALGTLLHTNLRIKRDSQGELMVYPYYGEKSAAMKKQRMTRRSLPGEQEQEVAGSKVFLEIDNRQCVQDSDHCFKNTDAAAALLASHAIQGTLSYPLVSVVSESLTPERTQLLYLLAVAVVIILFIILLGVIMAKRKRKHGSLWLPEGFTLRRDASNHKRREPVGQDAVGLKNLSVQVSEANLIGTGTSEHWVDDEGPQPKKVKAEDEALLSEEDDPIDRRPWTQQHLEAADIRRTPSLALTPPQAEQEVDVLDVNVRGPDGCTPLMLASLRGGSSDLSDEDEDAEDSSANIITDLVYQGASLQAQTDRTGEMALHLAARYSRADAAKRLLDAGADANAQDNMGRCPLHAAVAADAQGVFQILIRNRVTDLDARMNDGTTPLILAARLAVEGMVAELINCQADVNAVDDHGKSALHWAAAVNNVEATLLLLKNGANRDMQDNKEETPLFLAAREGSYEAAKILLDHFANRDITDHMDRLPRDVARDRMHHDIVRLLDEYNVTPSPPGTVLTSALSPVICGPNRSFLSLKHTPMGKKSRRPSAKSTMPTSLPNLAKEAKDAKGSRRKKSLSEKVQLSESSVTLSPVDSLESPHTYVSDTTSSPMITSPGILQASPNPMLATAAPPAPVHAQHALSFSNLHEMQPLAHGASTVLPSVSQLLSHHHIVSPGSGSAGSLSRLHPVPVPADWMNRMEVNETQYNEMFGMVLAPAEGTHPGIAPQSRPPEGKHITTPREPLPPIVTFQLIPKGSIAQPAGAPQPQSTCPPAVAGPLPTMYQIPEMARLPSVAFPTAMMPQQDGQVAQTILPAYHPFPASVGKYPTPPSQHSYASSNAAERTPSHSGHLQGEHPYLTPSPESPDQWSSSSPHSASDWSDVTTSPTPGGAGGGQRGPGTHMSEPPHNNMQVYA
# Pro-neuregulin-1, membrane-bound isoform (Homo sapiens), sequence (Q02297 whole entry, looked up, the tested form may be a part, canonical isoform): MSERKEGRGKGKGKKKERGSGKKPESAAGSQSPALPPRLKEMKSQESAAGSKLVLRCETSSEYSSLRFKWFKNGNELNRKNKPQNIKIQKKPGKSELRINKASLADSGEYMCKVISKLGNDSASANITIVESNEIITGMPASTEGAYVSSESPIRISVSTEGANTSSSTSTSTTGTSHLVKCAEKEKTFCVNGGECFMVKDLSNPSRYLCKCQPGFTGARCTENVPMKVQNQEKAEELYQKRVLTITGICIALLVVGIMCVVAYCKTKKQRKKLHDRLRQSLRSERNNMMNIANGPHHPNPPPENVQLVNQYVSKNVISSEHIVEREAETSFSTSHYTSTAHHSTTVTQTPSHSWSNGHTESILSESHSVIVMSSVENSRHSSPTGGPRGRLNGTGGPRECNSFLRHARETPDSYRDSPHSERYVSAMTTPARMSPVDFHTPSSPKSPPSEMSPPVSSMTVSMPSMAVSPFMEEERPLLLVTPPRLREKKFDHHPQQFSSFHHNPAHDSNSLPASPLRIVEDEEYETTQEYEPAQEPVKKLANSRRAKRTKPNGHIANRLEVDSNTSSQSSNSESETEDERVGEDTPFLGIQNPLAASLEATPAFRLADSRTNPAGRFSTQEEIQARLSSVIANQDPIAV
SMILES,composite z-score [1],composite z-score [2],composite z-score [3],composite z-score [4],composite z-score [5],composite z-score [6],composite z-score [7],z-score [8],composite z-score [9],composite z-score [10]
COc1ccc(C(=O)Nc2cccc(CN3C(=O)[C@]4(O[C@H](CC(=O)N5CCC[C@H]5CO)[C@@H]([Si](C)(C)c5ccc(OC)cc5)[C@@H]4C)c4ccccc43)c2)cc1,-0.0422,0.717,0.0257,0.394,0.135,0.847,1.12,-1.22 (inactive),0.156,-0.253
CCOC(=O)C[C@H]1[C@H](OC(=O)c2ccc(-c3ccccc3)cc2)[C@@H](NC(=O)Cc2ccc(OC)cc2)c2cc(OCCCO)ccc2N1C(=O)c1ccc2ccccc2n1,-0.389,-0.188,0.0176,0.178,0.76,0.33,0.0896,0.817 (inactive),0.484,-0.0645
CC(C)C[C@@H]1NC(=O)[C@@H]2C[C@H](C(=O)NCCCCCC[N+](C)(C)C)[C@H](c3ccc(O)cc3)N2C1=O,-0.0515,0.349,-0.112,0.154,-0.344,1.57,1.46,1.97 (inactive),0.0819,-0.271
CCCCC=C[C@@H](NC(=O)c1ccco1)c1ccccc1,-0.0252,0.0908,0.0603,0.372,0.929,0.783,-0.628,1.36 (inactive),0.199,0.525
CC(=O)NCCCC[C@@H]1NC(=O)[C@H]2C[C@@H](C(=O)NCCCCCC[N+](C)(C)C)[C@@H](c3cccc(OCCO)c3)N2C1=O,-0.374,0.645,-0.0894,0.245,0.117,1.5,1.42,5.18 (inactive),-0.0568,-0.201
O=C(CCN1CCOCC1)c1cccc(O)c1,-0.302,1.79,-0.0521,0.628,1.31,1.23,1.17,-1.28 (inactive),0.852,-0.0953
O=C1O[C@H](c2ccccc2)[C@H](c2ccccc2)N2[C@H]1[C@@H](C(=O)N1CCN(c3ncccn3)CC1)[C@]1(C(=O)Nc3ccccc31)[C@H]2c1ccc(OCCO)cc1,-0.371,0.0417,-0.106,0.309,1.18,0.0248,1.31,1.03 (inactive),0.348,0.34
N#Cc1ccc(NN2C(C(O)c3cccs3)C=CC3C(=O)N(c4ccccc4)C(=O)C32)cc1 (stereo not given),0.106,0.145,0.0887,0.546,1.47,1.93,1.06,-0.911 (inactive),0.632,-0.236
CC(C)C(=C=CC[C@H](O)c1cccc(OCCO)c1)C[C@H](O)COCc1ccccc1,-0.222,0.0852,-0.095,0.659,-0.139,1.67,1.13,0.724 (inactive),-0.22,-0.0994
C=C[C@@H](COC(C)=O)N(Cc1ccc([N+](=O)[O-])cc1)S(=O)(=O)c1ccc(Br)cc1,0.381,-0.339,0.0258,0.642,1.1,0.668,1.12,-1.5 (inactive),0.804,-0.21
O=C1C2C=CC(C(O)c3ccc(F)cc3)N(Nc3ccccc3)C2C(=O)N1c1ccccc1 (stereo not given),0.719,0.616,0.0332,0.407,0.314,0.828,1.14,-1.65 (inactive),0.593,0.0053
C=CC[C@]1(C(=O)N2CCOCC2)N=C(c2ccc(OCCCO)cc2)O[C@H]1c1ccccc1,0.744,0.905,0.0445,0.147,0.618,2.1,1.25,0.54 (inactive),0.374,-0.251
CC(C)c1ccc(NN2C(C(O)c3ccc(N(C)C)cc3)C=CC3C(=O)N(c4ccccc4)C(=O)C32)cc1 (stereo not given),-0.145,1.43,0.0485,0.405,1.5,1.88,1.12,2.3 (inactive),1.46,-0.166
COc1ccc([Si](C)(C)[C@@H]2[C@@H](CCn3cc([C@H](O)c4ccccc4)nn3)O[C@]3(C(=O)N(Cc4cccc(N5CCOC5=O)c4)c4ccccc43)[C@H]2C)cc1,0.752,-0.268,-0.152,-0.368,-1.11,0.0895,-0.0072,1.34 (inactive),-0.64,-0.236
COCCOC(=O)N1C(=O)[C@@]2(c3cc(C#CCC(C(=O)OC)C(=O)OC)ccc31)[C@H](c1ccccc1OCCO)N1[C@H](c3ccccc3)[C@H](c3ccccc3)OC(=O)[C@H]1[C@@H]2C(=O)N1CCc2cc(OC)c(OC)cc2C1,-0.257,0.007,-0.126,0.319,1.46,1.09,1.27,-0.285 (inactive),0.638,-0.0655
Cc1ccc(S[C@]2(C(=O)NCC(C)C)CC(=O)N(Cc3ccccc3)[C@@H]2c2ccc(CO)cc2I)cc1,-0.0472,0.0315,0.0664,0.161,0.533,0.892,1.27,-2.06 (inactive),-0.325,-0.0427

SMILES,composite z-score [1],composite z-score [2],composite z-score [3],composite z-score [4],composite z-score [5],composite z-score [6],composite z-score [7],z-score [8],composite z-score [9],composite z-score [10]
CCOC(=O)C1=CC[C@@H](c2ccccc2Cl)N(S(=O)(=O)c2ccc(C)cc2)C1,0.091,-0.507,0.102,0.435,1.3,1.31,0.828,-3 (inactive),0.802,0.0373
COCCOC(=O)N1C(=O)[C@@]2(c3cc(C#CCNC(N)=O)ccc31)[C@H](c1ccc(O)cc1)N1[C@H](c3ccccc3)[C@H](c3ccccc3)OC(=O)[C@H]1[C@@H]2C(=O)Nc1nc2ccccc2s1,0.764,0.172,-0.0736,0.826,1.27,0.787,0.297,-0.0332 (inactive),0.522,-0.0994
COc1ccc(C(O)C2C=CC3C(=O)N(C)C(=O)C3N2Nc2ccccc2)cc1OCc1ccccc1 (stereo not given),0.008,0.174,0.0258,0.386,1.28,1.94,1.31,-1.1 (inactive),0.346,0.208
CCOC(=O)C[C@H]1[C@H](OC(=O)c2ccccc2-c2ccccc2)[C@@H](NC(=O)c2ccc3ccccc3c2)c2cc(OCCCO)ccc2N1C(=O)c1ccc2ccccc2n1,-0.279,0.353,-0.08,0.443,0.135,0.0753,0.545,0.122 (inactive),0.484,-0.0373
CC(C)c1ccc(NN2C(C(O)c3c(F)cccc3Cl)C=CC3C(=O)N(c4ccccc4)C(=O)C32)cc1 (stereo not given),1.07,0.177,0.0923,0.653,1.52,1.31,0.973,2.73 (inactive),1.68,-0.139
O=C1OCC=C[C@H]2OC34C=CCN(c5ccc(Cl)cc5)C(=O)[C@H]3N(CCCCCCO)C(=O)[C@@H]4[C@@H]12 (stereo not given in full),1.06,-0.793,-0.163,-0.688,-0.737,2.26,1.53,1.16 (inactive),-0.455,-0.271
CC(c1ccccc1)C(O)C1C=CC2C(=O)NC(=O)C2N1Nc1ccccn1 (stereo not given),0.166,-0.0988,-0.044,0.306,1.5,0.142,1.33,1.14 (inactive),0.421,-0.271
O=C(O)[C@@]1(Cc2ccccc2)N=C(c2ccc(OCCCO)cc2)O[C@H]1c1ccccc1,0.447,-0.647,-0.0819,0.0083,-0.738,1.91,0.923,-3.29 (inactive),0.88,-0.126
O=C1N(CCS(=O)(=O)c2ccccc2)Cc2ccccc2[C@H]2OC(c3ccc(OCCCO)cc3)=N[C@@]12CCS(=O)(=O)c1ccccc1,1.11,0.994,0.145,0.784,1.37,1.62,1.36,-2.53 (inactive),0.593,-0.189
O=C1OCC=C[C@H]2OC34C=CCN(c5ccc6ccccc6c5)C(=O)[C@H]3N(CCCO)C(=O)[C@@H]4[C@@H]12 (stereo not given in full),0.714,-2.17,-0.102,-0.657,-0.894,-0.0772,1.59,0.389 (inactive),-0.234,0.0515
Cc1cc(C)c(C(O)C2C=CC3C(=O)N(c4ccccc4)C(=O)C3N2Nc2ccc(C#N)cc2)c(C)c1 (stereo not given),0.624,0.36,0.111,0.783,1.58,1.74,1.15,-1.08 (inactive),1.73,0.167
COc1ccc(C#Cc2ccc3c(c2)[C@]2(C(=O)N3)[C@H](C(=O)NC[C@H](O)c3ccccc3)[C@H]3C(=O)O[C@H](c4ccccc4)[C@H](c4ccccc4)N3[C@@H]2c2ccccc2OCCO)cc1,-0.185,0.324,0.0128,0.688,1.29,1.56,1.19,0.162 (inactive),0.653,-0.0994
CCCCCN1CC=CC23O[C@@H]4/C=C\CCCOC(=O)C4[C@H]2C(=O)N(CCCCCCO)[C@@H]3C1=O (stereo not given in full),-0.19,0.109,-0.103,-0.525,-0.774,0.729,1.28,-1.19 (inactive),-0.645,-0.37
[N-]=[N+]=NCc1ccccc1C[C@@]1(C(=O)NCC(O)CO)N=C(c2ccc(OCCCO)cc2)O[C@@H]1c1ccccc1CN=[N+]=[N-] (stereo not given in full),0.178,-0.342,0.0587,0.939,1.43,1.34,1.21,-0.429 (inactive),0.704,-0.115
C=CCC(OC(C)=O)[C@@H]1[C@@H](N(Cc2ccc(-c3ccccc3)cc2)C(=O)Cc2ccc(OC)cc2)c2cc(OCCCO)ccc2N1C(=O)c1ccc2ccccc2n1 (stereo not given in full),0.0604,-0.11,-0.0074,-0.0502,0.0378,-0.111,-0.271,-0.83 (inactive),0.411,-0.0994
NCCCCCNC(=O)[C@H]1C[C@H]2C(=O)NCC(=O)N2[C@H]1c1cccc(OCCO)c1,0.257,0.759,-0.0337,-0.0838,0.709,1.17,1.43,1.11 (inactive),0.95,0.165
